Hits are enriched below; roughly 11% of the tested compounds scored in any of these assays.
HADH2 inhib = blocks human hydroxyacyl-CoA dehydrogenase type II | Q99714 | recombinant HADH2, NADH fluorescence, beta-hydroxybutyryl-CoA | Potency, µM (doses to about 57.1 µM), inactives show at the highest dose activity change, negative = inhibition, most hits filed as inhibitors | 73,000 compounds, 3.4% hits; note: nearly all actives have a fitted effect of over 60% in size
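Read-out: 360 nm excitation, 450 nm emission, kinetic over 4 min. Conditions: His-tagged human HADH2 20 nM, pH 9.0 Tris with Tween-20, 1 mM NAD+, 90 uM beta-hydroxybutyryl-CoA.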
PK Bst = modulators of Bacillus stearothermophilus pyruvate kinase; Potency, µM; 51,000 compounds, 1.2% hits; purified pyruvate kinase, luminescence ATP production; ribose 5-phosphate activator present at AC10; in the data active = potency below about 11 µM; inconclusive = mostly about 12 µM to 25 µM;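 the screen sought inhibitors and activators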;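 note: scaled between full activation by ribose 5 phosphate and full inhibition by luteolin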
Luciferase inh = firefly luciferase inhibition | P08659 | purified firefly luciferase, luminescence, 8 min | Potency, µM (series often up to 57.1 µM), for inactives: at the highest dose activity change, negative = inhibition, actives largely listed as inhibitors | 72,000 compounds, 2.2% hits; note: nearly all actives have a fitted effect of over 40% in size
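Firefly luciferase (PKLight detection mix) with 10 uM ATP in pH 7.2 imidazole buffer (KCl, MgCl2, Tween 20, BSA). Compounds tested across a concentration series (qHTS). Luminescence read after 8 min at ambient temperature.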
HSD17B inhib = blocks hydroxysteroid 17-beta dehydrogenase activity; Q99714; recombinant HSD17B10, NADH fluorescence kinetic; Potency, µM (highest dose often 57.1 µM), inactives show at the highest dose activity change, negative = inhibition, actives largely listed as inhibitors; 75,000 compounds, 7.6% hits;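 note: the protocol describes HADH2 (HSD17B10) and not the HSD17B4 of the title; nearly all actives have a fitted effect of over 70% in size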
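Activity followed as NADH fluorescence increase (ex 360, em 450 nm) every 30 seconds for 4 min, using final 90 uM beta-hydroxybutyryl CoA and 1 mM NAD+. Recombinant His-tagged enzyme, 20 nM, pH 9.0 Tris buffer, 15 min compound preincubation.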
ALOX15 inhib = inhibitors of human 15-lipoxygenase (ALOX15) | P16050 | purified 15hLO-1, xylenol orange hydroperoxide absorbance | Potency, µM (titrated, usually from 57.1 µM), for inactives: at the highest dose activity change, negative = inhibition, hits mostly inhibitors | 74,000 compounds, 1.4% hits | AID 887; note: nearly all actives have a fitted effect of over 55% in size
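Quantitative HTS in 25 mM Hepes pH 7.5 containing 0.01% Triton X-100: human 15hLO-1 at 40 nM, arachidonic acid at 50 uM, 6 min turnover. Product quantified via ferrous oxidation/xylenol orange, 573:405 nm absorbance ratio.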
ERK AVP inh = vasopressin-driven ERK pathway inhibition | AID 995 | Potency, µM (highest dose often 57.5 µM), for the others: at the top dose activity, negative = inhibition, actives largely listed as inhibitors | HEK293-V1b, vasopressin-stimulated pERK AlphaScreen | 72,000 compounds, 0.99% hits; note: nearly all actives have a fitted effect of over 55% in size
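Overnight-seeded V1b-HEK293 cells in 1% FBS got compound, then vasopressin (25 nM final, 5 min, 37C), then lysis buffer. AlphaScreen detection of phospho-ERK; activity normalized to basal and full-stimulation controls.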
An asterisk follows results filed as active; i = inactive; ? = inconclusive; · = not tested or not shown; ! = not confirmed by another sample; [ ] = another dose, or the depositor's remark. Unless noted, calls come from the whole dose curve; as a rule, active = well fitted curve in the direction sought with a large enough effect; inconclusive = small, poorly fitted or top-dose-only effect, or another doubt; inactive = no such curve, though single readings can be large; an effect the other way counts as inactive or inconclusive. Unless noted, % is set by controls: 0 for no effect and ±100 for the full control effect; potency is the fitted concentration of half-maximal effect.

SMILES | HADH2 inhib | PK Bst | Luciferase inh | HSD17B inhib | ALOX15 inhib | ERK AVP inh
O=c1[nH]c2c(s1)C(c1ccco1)C1C3CCC(C3)C1S2 (configuration not stated) | 1.6µM* | >57 | 3% | 25µM* | -19% | 8%
COCCN(CCOC)S(=O)(=O)c1ccc(C(=O)Nc2nc(-c3ccncc3)cs2)cc1 | -3% | >57 | 0% | -2% | 2% | 25µM*
O=[N+]([O-])c1cccc(/C=N\NC2=CS(=O)(=O)C=C2)c1 | 3%[11.4 µM] | · | 2%[11.4 µM] | -1%[11.4 µM] | -6%[11.4 µM] | 2%[11.5 µM]
N=C1C=CC(=C(c2ccc(N)cc2)c2ccc(N)cc2)C=C1 | ? | · | -15%[11.4 µM] | 25µM*! | 5%[11.4 µM] | 13µM*
CCCCc1c(C)c2ccc(OCC(C)=O)cc2oc1=O | · | >26 | -6%[25.5 µM] | · | · | ·
C[C@@]12C=CC(=O)C=C1CC[C@H]1[C@H]3CC[C@](O)(C(=O)CO)[C@]3(C)CC(=O)[C@@H]12 | 0%[25.6 µM] | · | 6%[25.5 µM] | 10µM* | 11%[25.6 µM] | 6%[25.7 µM]
CCOC(=O)N1CCN(C(=O)CSc2nnc(-c3cc(OC)ccc3OC)o2)CC1 | ? | >57 | -2% | ? | -11% | ?
Cc1csc(NC(=O)c2cc3c(s2)-c2ccccc2OC3)n1 | 32µM* | · | -9% | 20µM* | ? | -24%
CCC(=O)Oc1ccc(C(CC)C(CC)c2ccc(OC(=O)CC)cc2)cc1 (configuration not stated) | · | >26 | 0%[25.5 µM] | · | · | ·
O=c1[nH]c2ccccc2n1CCCSCCCn1c(=O)[nH]c2ccccc21 | 2% | >57 | -4% | 3% | -2% | 32µM*
COC(=O)c1c(-c2ccc(F)cc2)csc1NC(=O)c1ccco1 | 5µM* | · | 13µM* | 32µM* | -25%[11.4 µM] | 0%
COC(=O)[C@@H](NC(=O)c1cc(-c2ccccc2)nc2ccccc12)c1ccccc1 | 15% | · | 2% | · | · | ·
CC1CN(S(=O)(=O)c2cccc(-c3cn4ccccc4n3)c2)CC(C)O1 (configuration not stated) | 59% | >57 | 0% | -10% | -6% | -29%
O=C1CC(N2CCN(c3ccc(O)cc3)CC2)C(=O)N1Cc1cccs1 (configuration not stated) | ? | >57 | 0% | ? | 13µM* | -15%
O=C(CN1CCN(c2ccccn2)CC1)Nc1ccc2ccccc2c1 | -6% | >57 | 40µM* | 8% | 1% | -7%
Fc1ccc2c(c1)[C@H]1OCC[C@H]1[C@@H](c1ccco1)N2 | ? | i | ? | 32µM* | -24% | -7%
O=C(c1cnccn1)N1CCc2ccccc21 | 1% | >57 | -4% | -13% | 16µM* | -29%
COc1ccc(-c2nc(C#N)c(N3CCN(c4cccc(Cl)c4)CC3)o2)cc1OC | ? | >57 | 0% | 5% | 7% | 2%
CN=Cc1sc2ccccc2c1O | -9% | · | -17% | -11% | -12% | 24%
COc1cccc(CNc2nc3nc(C)cc(C)n3n2)c1 | ? | >57 | -2% | 32µM* | 0% | 11%
N#CC1=C(N)SC(N)=C(C#N)C1c1ccoc1 | ? | >57 | -4% | 2% | ? | -19%
O=C(OCc1nnc(-c2ccccc2)o1)c1cn(-c2ccccc2)nc1-c1ccccc1 | 5% | >57 | -1% | 25µM* | -17% | 25%
CN(C)c1ccc(N/C=C/C(=O)c2ccc(F)cc2)cc1 | 4% | ? | 0.63µM* | -4% | -23% | -25%
Nc1ccc(S(=O)(=O)Nc2ccccn2)cc1 | 2%[25.6 µM] | >26 | 4%[25.5 µM] | -4% | 5% | 13%
Cc1ccc(S(=O)(=O)N2CCCC(C(=O)NC3=NCCS3)C2)cc1 (configuration not stated) | 9% | 6.3* | 1% | 4% | 1% | -27%
Cc1cccc(C)c1O | -6% | · | · | -2% | -1% | 20%
O=C(CSc1ccc(Cl)cc1)N1CCOCC1 | 3% | >57 | -1% | 10% | 11% | -4%
COCCOC(=O)c1[nH]c2c(c1C)C(=O)C(C(=O)OC)C(C)C2 (configuration not stated) | 5% | · | 10µM* | 6% | 0% | -14%

Screens deposited in PubChem BioAssay by National Center for Advancing Translational Sciences (NCATS).
